According to the supplement of paper PMC10849652:
The full data set covers some 8,800 targets. This sample favours those with a hit. About 0.5% of all pairs of compound and target were hits. A number with no mark means an inactive call.

How the values were obtained:
Assay in all cases: log2 fold change, soluble protein after heating vs DMSO (PISA); higher = thermal stabilisation; K562 lysate, 10 uM; active = over 0.2 and 3.5 SD of the protein, either way, in both replicates (recomputed)
lapatinib = compound: CS(=O)(=O)CCNCc1ccc(-c2ccc3ncnc(Nc4ccc(OCc5cccc(F)c5)c(Cl)c4)c3c2)o1 [lapatinib]
Summary of the method: (§1)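 K562 pellets were dounce-homogenised in PBS pH 7.4 with 1 mM MgCl2, and the crude extract at 1 mg/mL protein was treated with 10 μM compound for 30 min. Aliquots were heated for 3 min across 48°C-58°C, pooled, and brought to 0.5% NP-40 at 4°C; soluble protein was the supernatant after 21,000xg for 90 min. Soluble protein was quantified by TMTpro 16plex LC-MS/MS with channel sums equalised, and reported as log2 fold change in thermal stability against DMSO controls, with values from duplicates.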

pictilisib = compound: CS(=O)(=O)N1CCN(Cc2cc3nc(-c4cccc5[nH]ncc45)nc(N4CCOCC4)c3s2)CC1 [pictilisib]
Summary of the method: as §1

crizotinib = compound: C[C@@H](Oc1cc(-c2cnn(C3CCNCC3)c2)cnc1N)c1c(Cl)ccc(F)c1Cl [crizotinib]
Summary of the method: as §1

[1] = compound: C[C@H](C1=CC=C(C=C1)C(=O)NC2=C3C=CNC3=NC=C2)N
Summary of the method: as §1

duvelisib = compound: C[C@H](Nc1ncnc2nc[nH]c12)c1cc2cccc(Cl)c2c(=O)n1-c1ccccc1 [duvelisib]
Summary of the method: as §1

gandotinib = compound: Cc1cc(Nc2cc(CN3CCOCC3)c3nc(C)c(Cc4ccc(Cl)cc4F)n3n2)n[nH]1 [gandotinib]
Summary of the method: as §1

tozasertib = compound: Cc1cc(Nc2cc(N3CCN(C)CC3)nc(Sc3ccc(NC(=O)C4CC4)cc3)n2)n[nH]1 [tozasertib]
Summary of the method: as §1

doramapimod = compound: Cc1ccc(-n2nc(C(C)(C)C)cc2NC(=O)Nc2ccc(OCCN3CCOCC3)c3ccccc23)cc1 [doramapimod]
Summary of the method: as §1

bafetinib = compound: Cc1ccc(NC(=O)c2ccc(CN3CC[C@H](N(C)C)C3)c(C(F)(F)F)c2)cc1Nc1nccc(-c2cncnc2)n1 [bafetinib]
Summary of the method: as §1

[2] = compound: Cc1cccc(CC(=O)N2CCc3c2ccc(-c2cn(C)c4ncnc(N)c24)c3F)n1
Summary of the method: as §1

Chain of UniProt Q49A26 (Q49A26 whole entry, looked up): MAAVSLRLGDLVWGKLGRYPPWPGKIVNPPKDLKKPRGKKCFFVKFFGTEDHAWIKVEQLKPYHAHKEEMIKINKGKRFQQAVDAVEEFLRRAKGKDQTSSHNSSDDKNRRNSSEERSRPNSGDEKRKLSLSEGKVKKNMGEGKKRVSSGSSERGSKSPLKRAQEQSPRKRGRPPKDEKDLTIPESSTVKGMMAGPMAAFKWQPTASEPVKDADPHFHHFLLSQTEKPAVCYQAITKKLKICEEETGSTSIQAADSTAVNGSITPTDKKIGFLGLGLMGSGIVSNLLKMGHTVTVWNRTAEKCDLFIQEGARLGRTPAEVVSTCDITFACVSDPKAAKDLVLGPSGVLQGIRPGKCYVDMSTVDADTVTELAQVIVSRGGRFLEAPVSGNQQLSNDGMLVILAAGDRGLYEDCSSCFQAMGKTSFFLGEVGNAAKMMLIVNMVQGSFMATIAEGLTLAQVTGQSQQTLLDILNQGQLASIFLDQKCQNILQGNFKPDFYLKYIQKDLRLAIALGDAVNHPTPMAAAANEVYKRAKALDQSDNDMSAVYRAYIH
Chain of UniProt P52655 (P52655 whole entry, looked up): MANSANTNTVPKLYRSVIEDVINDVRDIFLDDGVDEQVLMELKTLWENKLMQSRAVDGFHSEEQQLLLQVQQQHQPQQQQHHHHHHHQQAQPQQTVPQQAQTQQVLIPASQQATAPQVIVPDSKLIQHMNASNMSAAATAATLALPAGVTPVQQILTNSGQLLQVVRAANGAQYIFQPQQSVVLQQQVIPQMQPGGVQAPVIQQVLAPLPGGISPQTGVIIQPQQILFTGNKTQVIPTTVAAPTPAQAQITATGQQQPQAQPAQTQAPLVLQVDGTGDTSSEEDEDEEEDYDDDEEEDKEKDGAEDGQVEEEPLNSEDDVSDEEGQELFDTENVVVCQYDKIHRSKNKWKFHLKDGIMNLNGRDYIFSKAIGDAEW
Chain of UniProt Q9BXW7 (Q9BXW7 whole entry, looked up): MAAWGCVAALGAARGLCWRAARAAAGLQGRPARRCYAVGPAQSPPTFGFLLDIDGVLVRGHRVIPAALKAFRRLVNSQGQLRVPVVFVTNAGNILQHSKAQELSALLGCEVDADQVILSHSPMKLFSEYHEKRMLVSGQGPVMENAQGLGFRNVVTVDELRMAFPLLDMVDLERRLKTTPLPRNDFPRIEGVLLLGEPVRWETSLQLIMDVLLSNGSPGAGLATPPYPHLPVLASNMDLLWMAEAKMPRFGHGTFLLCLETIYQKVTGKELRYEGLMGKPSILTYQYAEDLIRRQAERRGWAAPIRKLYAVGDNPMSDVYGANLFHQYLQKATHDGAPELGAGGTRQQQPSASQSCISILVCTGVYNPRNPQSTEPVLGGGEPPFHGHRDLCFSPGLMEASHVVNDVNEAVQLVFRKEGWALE
Chain of UniProt Q9NVX7 (Q9NVX7 whole entry, looked up): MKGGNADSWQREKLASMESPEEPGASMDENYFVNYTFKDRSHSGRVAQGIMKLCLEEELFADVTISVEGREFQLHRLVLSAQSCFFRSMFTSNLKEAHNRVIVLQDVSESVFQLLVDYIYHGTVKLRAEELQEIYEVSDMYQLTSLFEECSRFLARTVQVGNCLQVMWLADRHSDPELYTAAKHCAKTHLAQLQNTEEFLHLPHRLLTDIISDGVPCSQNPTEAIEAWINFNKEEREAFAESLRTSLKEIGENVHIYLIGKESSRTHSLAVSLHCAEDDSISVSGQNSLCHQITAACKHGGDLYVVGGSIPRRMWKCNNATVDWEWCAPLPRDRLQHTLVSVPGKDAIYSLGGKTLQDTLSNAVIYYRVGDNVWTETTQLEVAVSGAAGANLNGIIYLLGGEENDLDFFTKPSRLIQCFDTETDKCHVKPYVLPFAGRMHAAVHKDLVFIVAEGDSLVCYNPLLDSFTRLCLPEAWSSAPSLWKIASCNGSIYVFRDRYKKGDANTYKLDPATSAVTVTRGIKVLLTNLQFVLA
Chain of UniProt P52789 (P52789 whole entry, looked up): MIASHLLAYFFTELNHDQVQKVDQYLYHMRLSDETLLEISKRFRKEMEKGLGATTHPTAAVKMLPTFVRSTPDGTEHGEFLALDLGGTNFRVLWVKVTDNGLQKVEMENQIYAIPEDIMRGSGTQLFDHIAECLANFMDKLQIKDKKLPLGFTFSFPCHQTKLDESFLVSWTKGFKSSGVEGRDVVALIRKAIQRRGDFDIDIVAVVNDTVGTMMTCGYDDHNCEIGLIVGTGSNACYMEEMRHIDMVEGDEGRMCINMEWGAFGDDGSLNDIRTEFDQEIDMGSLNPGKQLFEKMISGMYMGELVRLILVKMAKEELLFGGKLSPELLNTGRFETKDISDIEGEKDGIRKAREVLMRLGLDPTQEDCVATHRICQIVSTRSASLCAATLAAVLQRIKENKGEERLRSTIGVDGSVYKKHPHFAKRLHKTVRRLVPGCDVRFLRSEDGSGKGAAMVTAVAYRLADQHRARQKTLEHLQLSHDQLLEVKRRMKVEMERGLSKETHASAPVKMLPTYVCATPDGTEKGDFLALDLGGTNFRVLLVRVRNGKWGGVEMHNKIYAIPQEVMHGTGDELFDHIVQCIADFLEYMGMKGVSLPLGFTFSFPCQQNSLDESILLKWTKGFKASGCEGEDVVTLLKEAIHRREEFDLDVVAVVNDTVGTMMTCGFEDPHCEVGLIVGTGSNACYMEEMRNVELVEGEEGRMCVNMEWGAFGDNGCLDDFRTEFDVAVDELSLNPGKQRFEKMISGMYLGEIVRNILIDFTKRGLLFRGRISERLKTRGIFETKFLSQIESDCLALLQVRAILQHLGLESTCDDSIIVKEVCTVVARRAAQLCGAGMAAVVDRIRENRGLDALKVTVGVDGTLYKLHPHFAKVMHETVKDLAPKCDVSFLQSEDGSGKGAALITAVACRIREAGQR
Chain of UniProt P78347 (P78347 whole entry, looked up): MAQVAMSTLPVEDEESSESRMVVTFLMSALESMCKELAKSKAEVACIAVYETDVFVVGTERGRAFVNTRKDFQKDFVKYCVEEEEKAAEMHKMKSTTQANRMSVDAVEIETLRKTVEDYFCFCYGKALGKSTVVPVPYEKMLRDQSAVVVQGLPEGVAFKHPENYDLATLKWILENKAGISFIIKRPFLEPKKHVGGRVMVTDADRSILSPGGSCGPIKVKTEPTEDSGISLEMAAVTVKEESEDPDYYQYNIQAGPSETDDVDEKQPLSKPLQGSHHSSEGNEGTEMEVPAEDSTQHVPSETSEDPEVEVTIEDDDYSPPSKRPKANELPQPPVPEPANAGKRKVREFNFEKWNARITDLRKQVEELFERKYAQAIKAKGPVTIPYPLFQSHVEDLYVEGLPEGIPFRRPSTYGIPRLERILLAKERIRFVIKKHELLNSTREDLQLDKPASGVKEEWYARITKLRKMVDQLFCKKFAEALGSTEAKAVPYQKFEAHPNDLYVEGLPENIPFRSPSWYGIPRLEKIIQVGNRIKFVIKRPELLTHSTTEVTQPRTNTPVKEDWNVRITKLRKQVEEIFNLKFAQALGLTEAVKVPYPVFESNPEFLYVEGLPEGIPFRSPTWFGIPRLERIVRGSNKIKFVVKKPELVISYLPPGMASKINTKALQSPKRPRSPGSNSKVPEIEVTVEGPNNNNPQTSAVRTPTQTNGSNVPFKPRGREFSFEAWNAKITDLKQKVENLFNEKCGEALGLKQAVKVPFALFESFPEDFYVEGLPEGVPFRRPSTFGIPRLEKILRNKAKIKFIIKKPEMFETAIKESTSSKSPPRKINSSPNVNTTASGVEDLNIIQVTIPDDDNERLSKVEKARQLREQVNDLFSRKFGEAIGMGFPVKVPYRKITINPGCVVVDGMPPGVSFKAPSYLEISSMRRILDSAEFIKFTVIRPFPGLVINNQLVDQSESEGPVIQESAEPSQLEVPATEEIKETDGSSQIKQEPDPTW
Chain of UniProt Q7Z4Q2 (Q7Z4Q2 whole entry, looked up): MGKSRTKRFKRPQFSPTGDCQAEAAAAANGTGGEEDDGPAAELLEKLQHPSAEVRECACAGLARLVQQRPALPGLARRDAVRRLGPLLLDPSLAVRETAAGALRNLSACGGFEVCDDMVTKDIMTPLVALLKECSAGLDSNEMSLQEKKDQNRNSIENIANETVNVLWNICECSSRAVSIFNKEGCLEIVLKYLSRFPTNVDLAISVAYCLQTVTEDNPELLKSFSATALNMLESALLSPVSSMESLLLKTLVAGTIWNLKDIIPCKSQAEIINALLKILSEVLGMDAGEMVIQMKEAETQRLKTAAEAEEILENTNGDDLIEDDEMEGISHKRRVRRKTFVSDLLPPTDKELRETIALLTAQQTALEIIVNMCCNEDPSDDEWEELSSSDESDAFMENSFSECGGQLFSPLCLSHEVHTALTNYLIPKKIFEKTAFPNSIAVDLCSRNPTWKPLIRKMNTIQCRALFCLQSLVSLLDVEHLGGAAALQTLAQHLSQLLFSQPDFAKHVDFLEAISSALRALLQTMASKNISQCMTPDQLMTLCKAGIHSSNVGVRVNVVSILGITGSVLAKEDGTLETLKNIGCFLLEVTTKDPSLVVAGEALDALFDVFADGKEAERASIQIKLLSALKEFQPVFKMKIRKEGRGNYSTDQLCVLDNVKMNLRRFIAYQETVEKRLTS
Chain of UniProt P49448 (P49448 whole entry, looked up): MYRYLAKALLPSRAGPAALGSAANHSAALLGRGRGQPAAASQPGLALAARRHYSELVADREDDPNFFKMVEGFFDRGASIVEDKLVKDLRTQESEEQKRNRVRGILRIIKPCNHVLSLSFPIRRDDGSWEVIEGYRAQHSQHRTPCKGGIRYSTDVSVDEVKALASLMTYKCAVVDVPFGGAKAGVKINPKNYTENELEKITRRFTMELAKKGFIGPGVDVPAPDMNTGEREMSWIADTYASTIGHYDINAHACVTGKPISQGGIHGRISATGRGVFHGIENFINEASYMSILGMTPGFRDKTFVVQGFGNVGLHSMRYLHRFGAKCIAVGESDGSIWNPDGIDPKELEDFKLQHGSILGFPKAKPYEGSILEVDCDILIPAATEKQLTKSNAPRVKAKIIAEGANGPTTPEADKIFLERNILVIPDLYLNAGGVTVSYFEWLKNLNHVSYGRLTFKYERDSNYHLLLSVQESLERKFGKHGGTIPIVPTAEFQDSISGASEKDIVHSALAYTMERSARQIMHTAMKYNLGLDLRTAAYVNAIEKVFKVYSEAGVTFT

| Target | log2 fold change (lapatinib) | log2 fold change (pictilisib) | log2 fold change (crizotinib) | log2 fold change [1] | log2 fold change (duvelisib) | log2 fold change (gandotinib) | log2 fold change (tozasertib) | log2 fold change (doramapimod) | log2 fold change (bafetinib) | log2 fold change [2] |
| --- | --- | --- | --- | --- | --- | --- | --- | --- | --- | --- |
| HK2 (UniProt P52789) | -0.003 | -0.017 | -0.069 | 0.043 | 0.007 | -0.056 | 0.007 | 0.05 | -0.076 | 0.004 |
| KBTBD4 isoform 2 (UniProt Q9NVX7) | 0.03 | -0.015 | -0.038 | -0.075 | 0.056 | 0.109 | -0.068 | -0.023 | -0.013 | 0.047 |
| KEAP1 (UniProt Q14145) | -0.005 | -0.023 | -0.007 | 0 | 0.026 | 0.019 | -0.017 | 0.01 | 0 | 0.008 |
| GTF2A1 (UniProt P52655) | 0.034 | 0.011 | 0.055 | 0.327 (active) | 0.009 | -0.141 | 0.064 | 0.028 | 0.026 | -0.111 |
| GSTM4 (UniProt Q03013) | -0.091 | 0.073 | -0.006 | -0.118 | -0.034 | 0.011 | -0.12 | 0.076 | 0.029 | 0.051 |
| GLYR1 (UniProt Q49A26) | 0.053 | 0.045 | -0.058 | 0.019 | -0.079 | 0.045 | -0.044 | 0.11 | -0.042 | -0.04 |
| INPPL1 (UniProt O15357) | 0.023 | 0.006 | -0.047 | -0.05 | -0.004 | -0.065 | 0.029 | 0.01 | -0.05 | 0.03 |
| HDHD5 (UniProt Q9BXW7) | 0.011 | 0.012 | -0.017 | -0.147 | 0.058 | -0.005 | 0.059 | 0.131 | 0.033 | 0.116 |
| KCTD20 (UniProt Q7Z5Y7) | -0.064 | 0.039 | -0.077 | 0.006 | -0.082 | 0.006 | -0.119 | -0.01 | 0.007 | -0.005 |
| HK1 isoform 2 (UniProt P19367) | 0 | -0.009 | -0.023 | -0.026 | -0.033 | -0.051 | 0.038 | 0.039 | -0.023 | 0.029 |
| HEATR3 (UniProt Q7Z4Q2) | -0.003 | 0 | -0.074 | -0.006 | -0.005 | -0.078 | -0.021 | 0.027 | -0.064 | 0.031 |
| INTS3 (UniProt Q68E01) | -0.05 | -0.005 | -0.016 | 0.02 | -0.005 | -0.104 | 0.018 | 0.106 | -0.07 | -0.052 |
| GTF2I (UniProt P78347) | -0.005 | -0.011 | -0.039 | -0.01 | 0.016 | -0.086 | -0.004 | 0.018 | -0.066 | 0.027 |
| GLUD2 (UniProt P49448) | -0.009 | 0.144 | -0.097 | -0.004 | 0.001 | 0.099 | 0.03 | -0.028 | 0.049 | 0.024 |
